According to PubChem BioAssay (EPA / NIEHS):
Records with an inconclusive call do not appear. More than one record can exist for a structure, and the calls need not agree. Activity calls are given as the source filed them. The calls were made as follows: active = hit-call score of the fitted dose curve at least 0.9, where 1 is the maximum; inconclusive = response in the unintended direction; inactive = score below 0.9.

Target: Cellular tumor antigen p53 (Homo sapiens) (UniProt P04637)
Test: TOX21_p53_BLA_p3_ratio: Tox21 HCT-116 p53 Agonism Beta-lactamase Assay, Ratio, Phase 3 (AID 2283596)
From the text: TOX21_p53_BLA_p3 is a cell-based, single-readout assay that uses HCT116, a human intestinal cell line, […] in a 1536-well plate.TOX21_p53_BLA_p3_ratio is an assay readout measuring reporter gene via receptor activity and designed using inducible reporter (beta lactamase induction) detected with GAL4 b-lactamase reporter gene. The signal is derived from the ratio of cleaved (ch2) to uncleaved (ch1) reporter gene substrate used as the measure of target activity.Data from the assay component TOX21_p53_BLA_p3_ratio was analyzed into 1 assay endpoint. This assay endpoint, TOX21_p53_BLA_p3_ratio, was analyzed in the positive analysis fitting direction relative to DMSO as the negative control and baseline of activity. Using a type of inducible reporter, gain-of-signal activity can be used to understand changes in the reporter gene as they relate to the gene TP53. Furthermore, this assay endpoint can be referred to as a primary readout, because this assay has produced multiple assay endpoints where this ratio serves a reporter gene function to understand target activity. To generalize the intended target to other relatable targets, this assay endpoint is annotated to the DNA binding intended target family, where the subfamily is tumor suppressor.
Thawing Method: Place 14 mL of pre-warmed thaw medium into a 15 mL of conical tub. Remove the vial of cells to be thawed from liquid nitrogen and thaw rapidly by placing at 37C in a water bath with gentle agitation for 1-2 minutes. Decontaminate the vial by wiping with 70% ethanol before opening in a biological safety cabinet. Transfer the vial contents drop-wise into 14 mL of thaw medium in a sterile 15-mL conical tub. Centrifuge cells at 900 rpm for 4 minutes and resuspend in thaw medium. Transfer contents to the T75 tissue culture flask containing Thaw Medium and place flask in a humidified 37C/5% CO2 incubator. Switch to growth medium at first passage.Propagation Method: Aspirate medium, rinse once in DPBS, add 0.25% Trypsin/EDTA and swirl to coat the cell evenly. Add an equal volume of Growth Medium to inactivate Trypsin after 2-3 minutes incubation at 37C. Centrifuge cells at 900 rpm for 4 minutes and resuspend in growth medium. Cell should be passage or fed at least twice a week.Assay Protocol: Harvest cells from culture in growth medium and resuspend in assay medium. 2.2 Dispense 4000 cells/5 uL/well into 1536-well black/clear bottom plates using a Multidrop dispenser. After the cells were incubated at 37C for 5 hours, 23 nL of compounds dissolved in DMSO were transferred to the assay plate by a PinTool resulting in a 217-fold dilution. Incubate the plates for 16 hours at 37C, 5% CO2. Add 1 uL of 6X LiveBLAzer FRET B/G (CCF4-AM) Substrate Mixture to each well using a BioRAPTR dispenser and incubate the plates at room temperature for 2 hours. Measure fluorescence intensity at 460 and 530 nm emission and 405 nm excitation by an Envision detector. Data is expressed as the ratio of 460nm/530nm emissions. Add 4 uL of Cell-titer Glo to each well using BioRAPTR and incubate the plates at room temperature for 2 hours. Measure fluorescence intensity by a VewLux plate reader.

Cellular tumor antigen p53 (Homo sapiens), sequence (P04637 whole entry, looked up): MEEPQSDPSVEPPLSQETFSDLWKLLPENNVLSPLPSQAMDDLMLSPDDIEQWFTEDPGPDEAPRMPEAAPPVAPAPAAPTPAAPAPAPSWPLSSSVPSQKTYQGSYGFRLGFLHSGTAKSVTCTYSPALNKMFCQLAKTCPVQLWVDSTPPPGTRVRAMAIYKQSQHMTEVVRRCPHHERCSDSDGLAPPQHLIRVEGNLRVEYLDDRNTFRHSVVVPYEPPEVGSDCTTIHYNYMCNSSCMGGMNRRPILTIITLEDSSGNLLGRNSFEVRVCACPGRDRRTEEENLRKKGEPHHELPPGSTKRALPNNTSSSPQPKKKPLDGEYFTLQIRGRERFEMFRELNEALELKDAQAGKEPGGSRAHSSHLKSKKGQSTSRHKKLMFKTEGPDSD

Compound	outcome	AC50
C=CC(C)(CCC=C(C)C)OC(=O)C=Cc1ccccc1 (stereo not given)	inactive	
CC12CCC(CC1)C(C)(C)O2	inactive	
C=C(C)[C@@H]1CC=C(C)CC1	inactive	
C=C1C[C@H]2[C@@H]3C=C(C)C4=CC(=O)CC[C@]4(C)[C@H]3CC[C@]2(C)[C@@]1(OC(C)=O)C(C)=O	inactive	
CC(C)[N+](C)(CCOC(=O)C1c2ccccc2Oc2ccccc21)C(C)C	inactive	
CC(C)(C)N	inactive	
O=C1CCCCCCCCCCCN1	inactive	
CC1(C)CCC[C@]2(C)[C@H]3CC(=O)O[C@]3(C)CC[C@@H]12	inactive	
C=CC(=O)OCCCCCCCCCC	inactive	
O=C(O[C@@H]1Cc2c(O)cc(O)cc2O[C@@H]1c1cc(O)c(O)c(O)c1)c1cc(O)c(O)c(O)c1	inactive	
CC(C)(c1ccccc1)c1ccc(Nc2ccc(C(C)(C)c3ccccc3)cc2)cc1	inactive	
C1CNCCN1	inactive	
CCCCC/C=C\C/C=C\CCCCCCCC(=O)O	inactive	72 µM (active)
Oc1ccc(/C=C/c2cc(O)cc(O)c2)cc1	inactive	
CCCSSCCC	inactive	
CCCCNS(=O)(=O)c1ccc(C)cc1	inactive	
c1ccc(Nc2cccc3ccccc23)cc1	inactive	
O=C(Nc1ccccc1)c1cc(Cl)ccc1O		4.05 µM (active)
CCOC(=O)C1=NOC(c2ccccc2)(c2ccccc2)C1	inactive	
O=C1CCCCCCCCCCC1	inactive	

Compound	outcome	AC50
O=C(OCCc1ccccc1)c1ccccc1	inactive	
CC1CCC(C(C)(C)S)C(=O)C1 (stereo not given)	inactive	
CC(=O)OC1CCCCC1C(C)(C)C (stereo not given)	inactive	
COc1ccc(-c2coc3cc(O)cc(O)c3c2=O)cc1	inactive	
CCCc1ccc(O)c(OC)c1	inactive	
N=C1C=CC(=C(c2ccc(N)cc2)c2ccc(N)cc2)C=C1		60.4 µM (active)
CCCCC(=O)O	inactive	
C=C(C)C(=O)OCCCCCCCCCCCC	inactive	
CC(=O)C(C)C	inactive	
CCCCC1C(=O)N(c2ccccc2)N(c2ccccc2)C1=O	inactive	
CC(C)(CO)COC(=O)C(C)(C)CO	inactive	
CC(C)c1cc(C(C)C)cc(C(C)C)c1	inactive	
CC(C)(C)C1CCC(=O)CC1	inactive	
CC(=O)CC(=O)Nc1ccccc1C	inactive	
CCCCc1ccc(Cl)cc1	inactive	
CCC(C)C(=O)OCCc1ccccc1 (stereo not given)	inactive	
Fc1ccc(Br)cc1	inactive	
O=C(C=Cc1ccccc1)OCCc1ccccc1	inactive	
Cc1c(C(=O)c2c[nH]n(C)c2=O)ccc(S(C)(=O)=O)c1C1=NOCC1	inactive	
